Results taken from PubChem BioAssay (NCATS).
Results filed as inconclusive are left out. Entries that show only a call come without a potency. Activity calls are given as the source filed them. Unless noted, calls follow the shape of the dose curve; as a rule, active = well fitted curve in the direction sought with a large enough effect; inconclusive = small, poorly fitted or top-dose-only effect, or another doubt; inactive = no such curve, though single readings can be large; an effect the other way counts as inactive or inconclusive.

What was measured:
[1] = AP1 Signaling Pathway (AID 357; active = well fitted curve in either direction with a large enough effect, not every such curve was filed as active;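 also: ME-180 reporter cells stimulated with EGF at its EC50 level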)
Method in brief: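 Beta-lactamase reporter under AP-1 response element, ME-180 background. Stimulus: EC50 EGF. Compound exposure 5 h, 37 °C. Detection: CCF4, 2.5 h RT, 460/530 nm. Values: AC50 from titration.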

[2] = molecular target: Cytochrome P450 1A2 (Homo sapiens) (UniProt P05177); experiment: p450-cyp1a2 (AID 410; calls by dose curve; also: potency is read from the fitted curve at half-maximal effect)
Sequence of Cytochrome P450 1A2 (Homo sapiens) (P05177 whole entry, looked up): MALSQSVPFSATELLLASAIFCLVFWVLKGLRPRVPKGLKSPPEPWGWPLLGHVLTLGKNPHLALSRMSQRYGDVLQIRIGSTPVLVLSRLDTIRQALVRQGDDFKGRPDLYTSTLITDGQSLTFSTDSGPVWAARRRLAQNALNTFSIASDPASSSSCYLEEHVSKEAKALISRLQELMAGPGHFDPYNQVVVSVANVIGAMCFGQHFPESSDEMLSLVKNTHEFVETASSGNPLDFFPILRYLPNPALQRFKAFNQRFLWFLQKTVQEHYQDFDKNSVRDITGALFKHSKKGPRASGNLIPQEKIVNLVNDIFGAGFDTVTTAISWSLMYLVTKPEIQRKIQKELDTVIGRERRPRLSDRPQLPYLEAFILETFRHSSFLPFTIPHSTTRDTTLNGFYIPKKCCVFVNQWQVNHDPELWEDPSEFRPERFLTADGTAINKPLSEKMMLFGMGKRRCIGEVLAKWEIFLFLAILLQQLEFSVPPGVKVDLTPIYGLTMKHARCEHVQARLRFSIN
Method in brief: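 Human CYP1A2 (20nM) demethylated Luciferin-ME at its Km (100uM) in 100mM KPO4. After 10 min compound preincubation, NADPH regeneration ran the reaction 60 min at room temperature. Luciferin was read by luminescence, normalized to 57 uM furafylline.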

[3] = NFAT Signaling Pathway (AID 444; active = well fitted curve in either direction with a large enough effect, not every such curve was filed as active;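 also: carbachol stimulus at about its EC50 of 1 µM final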); details: Jurkat NFAT-bla M1, carbachol, beta-lactamase ratio, 5 h; at 17.2 µM (top of the series) unless noted
Method in brief: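 Jurkat cells with NFAT-driven β-lactamase reporter and co-expressed M1 receptor, stimulated with carbachol (final 1 uM, ~EC50), compound titration, 5 h at 37 °C. CCF4 loaded 1 h at RT; 460/530 nm ratio gave %activity and AC50.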

[4] = Stat Signaling Pathway (AID 446; active = well fitted curve in either direction with a large enough effect, not every such curve was filed as active;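 also: ME-180 cervical cancer cells given 40 pM IL-6 alongside compound; SIE-controlled beta-lactamase reporter measured as 460/530 nm FRET emission ratio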)
Method in brief: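 ME-180 cells carrying a SIE-driven beta-lactamase reporter are stimulated with 40 pM IL-6 for 5 h at 37C in the presence of compound. The 460/530 nm FRET substrate ratio is read after 2.5 h at RT. Data are normalised to 300 pM IL-6 and to 125 nM JAK inhibitor controls.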

[5] = molecular target: Glucocorticoid receptor (Homo sapiens) (UniProt P04150); experiment: GR-EFC Redistribution (AID 451; calls by dose curve; also: potency is read from the fitted curve at half-maximal effect); details: CHO-K1 GR-EFC translocation, beta-gal luminescence, 2 h
Sequence of Glucocorticoid receptor (Homo sapiens) (P04150 whole entry, looked up, the tested form may be a part): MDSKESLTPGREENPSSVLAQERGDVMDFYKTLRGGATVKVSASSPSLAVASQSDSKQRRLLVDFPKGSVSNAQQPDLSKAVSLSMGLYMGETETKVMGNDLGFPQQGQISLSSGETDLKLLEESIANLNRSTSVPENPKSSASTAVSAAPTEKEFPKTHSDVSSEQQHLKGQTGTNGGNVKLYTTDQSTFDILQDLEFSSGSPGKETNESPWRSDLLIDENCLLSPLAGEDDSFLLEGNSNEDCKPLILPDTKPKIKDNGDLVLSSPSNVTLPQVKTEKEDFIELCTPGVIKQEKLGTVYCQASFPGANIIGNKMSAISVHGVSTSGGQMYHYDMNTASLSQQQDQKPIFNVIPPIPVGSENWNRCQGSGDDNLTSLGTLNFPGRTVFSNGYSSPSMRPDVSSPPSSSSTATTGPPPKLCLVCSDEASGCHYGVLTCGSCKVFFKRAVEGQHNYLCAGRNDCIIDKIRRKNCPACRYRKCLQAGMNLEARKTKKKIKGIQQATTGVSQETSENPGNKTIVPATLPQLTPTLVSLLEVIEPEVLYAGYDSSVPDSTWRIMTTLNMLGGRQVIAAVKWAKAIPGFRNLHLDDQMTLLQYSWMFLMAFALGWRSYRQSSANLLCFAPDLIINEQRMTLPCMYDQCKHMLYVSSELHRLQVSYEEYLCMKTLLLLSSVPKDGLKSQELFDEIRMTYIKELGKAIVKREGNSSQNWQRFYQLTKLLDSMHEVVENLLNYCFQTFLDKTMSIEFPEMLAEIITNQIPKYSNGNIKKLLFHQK
Method in brief: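 CHO-K1 cells expressing nuclear EA and GR-ED fragments of b-gal; compounds titrated up to 46 uM final, 2 h at 37 C. GR nuclear translocation read as complemented b-gal luminescence after 1 h RT detection.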

[6] = molecular target: Mitogen-activated protein kinase 10 (Mus musculus) (UniProt Q61831); experiment: JNK3 AlphaScreen Assay (AID 530; active = well fitted curve in either direction with a large enough effect, not every such curve was filed as active;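 also: kinase came from lysate of stimulated human HepG2 cells; signal reports phosphorylation of biotinylated GST-cJun 1-79 at Ser73 with 10 µM ATP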)
Method in brief: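 qHTS format: compounds tested as titrations against IL-1beta/TNF-alpha-activated HepG2 lysate JNK3 with biotin-GST-cJun substrate and 10 uM ATP at room temperature. Loss of anti-phospho-cJun AlphaScreen signal indicates inhibition.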

[7] = qHTS Assay for Lipid Storage Modulators (AID 1519; calls by dose curve); details: Drosophila S3 cells, BODIPY lipid droplet/cell ratio, laser cytometry, cells loaded with oleic acid
Method in brief: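 Cells seeded at 5,000 per well were treated with compounds over a concentration series and loaded with oleic acid (400 uM, as added). Lipid droplet fluorescence (488 nm excitation, 500-530 nm channel) was read by laser-scanning cytometry and normalized to 20 uM Triacsin C.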

[8] = molecular target: Ubiquitin carboxyl-terminal hydrolase 1 (Homo sapiens) (UniProt O94782); experiment: Inhibitors of USP1/UAF1: Pilot qHTS (AID 504865);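 also: rhodamine fluorescence freed from ubiquitin-rhodamine substrate followed over time; top concentration of the series differs between compounds; nearly all actives have a fitted effect of over 35% in size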
Sequence of Ubiquitin carboxyl-terminal hydrolase 1 (Homo sapiens) (O94782 whole entry, looked up): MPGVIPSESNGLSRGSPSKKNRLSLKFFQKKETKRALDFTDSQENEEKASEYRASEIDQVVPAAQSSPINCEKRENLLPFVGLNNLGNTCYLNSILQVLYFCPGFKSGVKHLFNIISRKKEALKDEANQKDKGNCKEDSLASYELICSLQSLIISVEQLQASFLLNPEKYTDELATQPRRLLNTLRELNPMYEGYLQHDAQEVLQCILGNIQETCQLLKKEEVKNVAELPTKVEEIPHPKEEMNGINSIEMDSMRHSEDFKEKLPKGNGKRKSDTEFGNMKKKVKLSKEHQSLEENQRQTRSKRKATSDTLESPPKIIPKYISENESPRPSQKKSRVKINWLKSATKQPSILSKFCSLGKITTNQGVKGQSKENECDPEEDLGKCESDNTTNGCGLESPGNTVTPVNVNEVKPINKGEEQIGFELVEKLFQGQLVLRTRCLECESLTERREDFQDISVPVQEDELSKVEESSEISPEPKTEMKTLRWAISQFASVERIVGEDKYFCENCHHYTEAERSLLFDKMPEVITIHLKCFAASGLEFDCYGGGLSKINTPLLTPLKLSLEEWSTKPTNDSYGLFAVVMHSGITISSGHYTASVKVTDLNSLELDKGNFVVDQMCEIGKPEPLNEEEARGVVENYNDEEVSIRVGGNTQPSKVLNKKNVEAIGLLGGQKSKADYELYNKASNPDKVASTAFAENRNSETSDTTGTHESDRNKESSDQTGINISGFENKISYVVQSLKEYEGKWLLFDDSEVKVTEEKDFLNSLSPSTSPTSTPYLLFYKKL
Method in brief: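 In 50mM HEPES pH 7.8 containing 0.5mM EDTA, 1mM TCEP, 0.1 mg/ml BSA and 0.01% Tween-20, 1nM USP1/UAF1 is exposed to compound for 15 min, then Ub-Rho (150nM final) is added and fluorescence is read over time.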

[9] = molecular target: Glucocorticoid receptor (Homo sapiens) (UniProt P04150); experiment: GR-GFP Redistribution (AID 450;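 active = compounds whose dose series gives a full or clear partial fitted curve of increased nuclear translocation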; also: potency is read from the fitted curve at half-maximal effect); details: U2OS GR-GFP nuclear translocation, laser cytometry, 2 h
[10] = molecular target: 3',5'-cyclic-AMP phosphodiesterase 4B (Homo sapiens) (UniProt Q07343); experiment: qHTS Assay for Inhibitors of PDE-IV (AID 607; active = well fitted activation curve with a large enough effect in the main read-out, with a control signal flat, not every such curve was filed as active)
Sequence of 3',5'-cyclic-AMP phosphodiesterase 4B (Homo sapiens) (Q07343 whole entry, looked up): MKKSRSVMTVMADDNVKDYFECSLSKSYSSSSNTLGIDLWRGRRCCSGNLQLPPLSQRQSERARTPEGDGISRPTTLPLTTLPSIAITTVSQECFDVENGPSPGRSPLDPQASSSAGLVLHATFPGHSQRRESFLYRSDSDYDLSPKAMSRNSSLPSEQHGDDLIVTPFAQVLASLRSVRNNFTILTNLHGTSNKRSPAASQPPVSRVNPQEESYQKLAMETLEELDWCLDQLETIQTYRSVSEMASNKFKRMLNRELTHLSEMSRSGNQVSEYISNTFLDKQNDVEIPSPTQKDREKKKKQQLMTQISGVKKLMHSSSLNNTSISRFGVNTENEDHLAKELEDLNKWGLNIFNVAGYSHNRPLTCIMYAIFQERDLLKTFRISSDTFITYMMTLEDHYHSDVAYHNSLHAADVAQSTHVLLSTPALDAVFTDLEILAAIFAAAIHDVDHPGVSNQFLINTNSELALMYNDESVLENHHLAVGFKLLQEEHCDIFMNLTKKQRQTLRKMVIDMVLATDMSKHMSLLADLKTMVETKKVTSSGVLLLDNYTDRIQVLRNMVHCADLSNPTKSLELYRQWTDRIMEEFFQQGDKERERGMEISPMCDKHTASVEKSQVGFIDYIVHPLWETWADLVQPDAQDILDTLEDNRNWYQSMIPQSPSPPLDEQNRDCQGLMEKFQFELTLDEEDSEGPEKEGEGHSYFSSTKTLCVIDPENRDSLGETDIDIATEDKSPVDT
Method in brief: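 HEK293 ACTOne cells with CNG channel (1000/well), endogenous PDE4; membrane potential dye, compounds up to 22.9 uM final. Fluorescence Ex 535/Em 590; RO 20-1724 (100 uM final) as reference.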

[11] = molecular target: ATP-dependent 6-phosphofructokinase (Trypanosoma brucei brucei) (UniProt O15648); experiment: qHTS Assay to Find Inhibitors of T. brucei phosphofructokinase: hit validation (AID 492961)
Sequence of ATP-dependent 6-phosphofructokinase (Trypanosoma brucei brucei) (O15648 whole entry, looked up): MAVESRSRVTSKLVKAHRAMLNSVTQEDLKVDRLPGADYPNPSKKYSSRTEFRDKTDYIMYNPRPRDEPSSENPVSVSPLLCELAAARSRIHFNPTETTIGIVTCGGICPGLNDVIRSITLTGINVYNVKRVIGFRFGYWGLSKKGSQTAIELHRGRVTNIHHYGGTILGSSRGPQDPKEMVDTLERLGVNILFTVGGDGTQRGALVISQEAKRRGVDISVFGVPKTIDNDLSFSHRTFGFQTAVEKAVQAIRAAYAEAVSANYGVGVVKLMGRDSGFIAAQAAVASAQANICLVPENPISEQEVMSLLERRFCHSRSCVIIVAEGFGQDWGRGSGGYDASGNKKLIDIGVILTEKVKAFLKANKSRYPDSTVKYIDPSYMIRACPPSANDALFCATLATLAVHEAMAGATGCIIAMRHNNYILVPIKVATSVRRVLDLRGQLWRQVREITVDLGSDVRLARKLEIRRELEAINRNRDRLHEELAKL
Method in brief: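 Luminescence from ADP-Glo reports ADP generated as T. brucei PFK (1.25 nM) phosphorylates 0.5 mM fructose-6-phosphate using 0.1 mM ATP. Reactions ran 45 min at room temperature, pH 8.0.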

[12] = molecular target: Luciferin 4-monooxygenase (Photinus pyralis) (UniProt P08659); experiment: Biochemical firefly luciferase enzyme assay for NPC (AID 624030);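 also: purified P. pyralis luciferase at 10 nM with luciferin and ATP substrate; nearly all actives have a fitted effect of over 70% in size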
Sequence of Luciferin 4-monooxygenase (Photinus pyralis) (P08659 whole entry, looked up): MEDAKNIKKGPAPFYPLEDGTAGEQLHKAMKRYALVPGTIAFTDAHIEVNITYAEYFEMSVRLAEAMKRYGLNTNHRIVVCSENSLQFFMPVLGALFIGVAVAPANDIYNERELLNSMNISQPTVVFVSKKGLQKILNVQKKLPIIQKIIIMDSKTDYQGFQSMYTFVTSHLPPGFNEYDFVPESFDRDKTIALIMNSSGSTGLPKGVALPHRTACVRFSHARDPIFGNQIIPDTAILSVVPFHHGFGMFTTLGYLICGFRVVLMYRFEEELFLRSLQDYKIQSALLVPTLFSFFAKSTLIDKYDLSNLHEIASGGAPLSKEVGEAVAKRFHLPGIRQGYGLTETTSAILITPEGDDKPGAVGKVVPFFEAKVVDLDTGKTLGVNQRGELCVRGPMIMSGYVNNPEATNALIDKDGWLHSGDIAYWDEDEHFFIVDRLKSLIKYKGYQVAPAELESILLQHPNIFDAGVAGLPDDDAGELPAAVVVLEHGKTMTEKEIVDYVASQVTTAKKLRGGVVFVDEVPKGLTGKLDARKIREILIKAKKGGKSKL
Method in brief: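 Purified P. pyralis luciferase at 10 nM in 50 mM Tris Acetate (final), luminescence read within 5 minutes of enzyme addition to compounds. Activity normalised to PTC124 versus DMSO; concentration-response curves classed by r2, magnitude and activity.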

[13] = S16 Schwann cell viability assay (CellTiter-Glo assay) (AID 624031);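 also: cellular ATP luminescence as a viability measure; nearly all actives have a fitted effect of over 70% in size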
Method in brief: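 Luminescent ATP read-out (CellTiter-Glo) after 24 h compound exposure of native S16 rat Schwann cells at 37 °C. Signals were normalized between cell-free wells and DMSO-treated cells, set as 0% activity.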

[14] = qHTS profiling for inhibitors of Plasmodium falciparum proliferation (AID 504749); also: nearly all actives have a fitted effect of over 60% in size; details: P. falciparum in erythrocytes, SYBR Green DNA, 72 h, at 12.8 µM (top of the series)
Method in brief: (§1)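 Readout was DNA-dye fluorescence from lysed cultures, ex 485/em 535 nm. Parasitized red cells had grown 72 h with compound; data scaled between 0.29 uM artemisinin and DMSO wells and corrected using vehicle-only plates.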

C2A = experiment: as above; details: P. falciparum in erythrocytes, SYBR Green DNA, 72 h; series mostly up to 12.8 µM
Method in brief: as §1

CP191 = experiment: as above; details: P. falciparum in erythrocytes, SYBR Green DNA, 72 h; series mostly up to 12.8 µM
Method in brief: as §1

CP250 = experiment: as above; details: P. falciparum in erythrocytes, SYBR Green DNA, 72 h; series mostly up to 12.8 µM
Method in brief: as §1

FAB9 = experiment: as above; details: P. falciparum in erythrocytes, SYBR Green DNA, 72 h; series mostly up to 12.8 µM
Method in brief: as §1

JCK = experiment: as above; details: P. falciparum in erythrocytes, SYBR Green DNA, 72 h; series mostly up to 12.8 µM
Method in brief: as §1

SC27B = experiment: as above; details: P. falciparum in erythrocytes, SYBR Green DNA, 72 h; series mostly up to 12.8 µM
Method in brief: as §1

[15] = measured here: cell count channel max response
[16] = measured here: lipid channel max response

## O=c1[nH]c(=O)n([C@@H]2C[C@H](O)[C@H](CO)O2)cc1C(F)(F)F
[1]
  outcome: inactive
[2]
  Potency: inactive
[3]
  activity change, negative = inhibition: 1.4% (inactive)
[4]
  outcome: inactive
[5]
  Potency: > 20.6 µM (inactive)
[6]
  Potency: inactive
[7]; at 25.7 µM (top of the series)
  activity change, negative = inhibition: -0.507% (inactive)
[7]; [15]
  max response: -7.04%
[7]; [16]
  max response: -7.97%
[8]
  Potency: inactive

## CC(C)(CS)C(=O)N1CCC[C@H]1C(=O)O
[1]
  outcome: inactive
[2]
  Potency: inactive
[3]
  activity change, negative = inhibition: -3.44% (inactive)
[4]
  outcome: inactive
[9]
  Potency: > 20.6 µM (inactive)
[5]
  Potency: > 20.6 µM (inactive)
[6]
  Potency: inactive
[10]
  outcome: inactive
[7]; at 25.7 µM (top of the series)
  activity change, negative = inhibition: 1% (inactive)
[7]; [15]
  max response: 2.97%
[7]; [16]
  max response: 4.64%

## Cc1noc(C)c1-c1nc(Nc2ccncc2)c2ccccc2n1
[1]
  outcome: inactive
[2]
  Potency: 0.1 µM (active)
[3]
  activity change, negative = inhibition: -11.9% [at 7.69 µM] (inactive)
[4]
  outcome: inactive
[9]
  Potency: > 46 µM (inactive)
[5]
  Potency: > 46 µM (inactive)
[6]
  Potency: inactive
[7]; at 57.5 µM (top of the series)
  activity change, negative = inhibition: -8.29% (inactive)
[7]; [15]
  max response: -5.56%
[7]; [16]
  max response: -10.6%

## CN(C)/N=N\c1nc[nH]c1C(N)=O
[1]
  outcome: inactive
[2]
  Potency: inactive
[3]
  activity change, negative = inhibition: 3.5% (inactive)
[4]
  outcome: inactive
[9]
  Potency: > 20.6 µM (inactive)
[6]
  Potency: inactive
[10]
  outcome: inactive
[7]; at 25.7 µM (top of the series)
  activity change, negative = inhibition: 0.337% (inactive)
[7]; [15]
  max response: 10.1%
[7]; [16]
  max response: 7.48%
[8]
  Potency: inactive

## NS(=O)(=O)c1cc2c(cc1Cl)N[C@@H](C(Cl)Cl)NS2(=O)=O
[1]
  outcome: inactive
[2]
  Potency: inactive
[3]
  activity change, negative = inhibition: -8.61% (inactive)
[4]
  outcome: inactive
[6]
  Potency: inactive
[10]
  outcome: inactive
[7]; at 25.7 µM (top of the series)
  activity change, negative = inhibition: -2.63% (inactive)
[7]; [15]
  max response: -19.9%
[7]; [16]
  max response: -19.9%
[11]
  outcome: inactive
[8]
  Potency: inactive
[12]
  Potency: inactive
[13]
  outcome: inactive
[14]; parasite line A
  activity, negative = inhibition: -8.3% (inactive)
[14]; parasite line B
  activity, negative = inhibition: 4.19% (inactive)
C2A
  Potency: inactive
CP191
  Potency: inactive
CP250
  Potency: inactive
FAB9
  Potency: inactive
JCK
  Potency: inactive
SC27B
  Potency: inactive

## CC(=O)O[C@]1(C(C)=O)CC[C@@H]2[C@@H]3C=C(C)C4=CC(=O)CC[C@@]4(C)[C@H]3CC[C@]21C
[1]
  outcome: inactive
[2]
  Potency: inactive
[3]
  activity change, negative = inhibition: -7.69% (inactive)
[4]
  outcome: inactive
[9]
  Potency: 0.00312 µM (active)
[6]
  Potency: inactive
[10]
  outcome: inactive
[7]; at 25.7 µM (top of the series)
  activity change, negative = inhibition: -3.56% (inactive)
[7]; [15]
  max response: -20.2%
[7]; [16]
  max response: -22%
[11]
  outcome: inactive
[12]
  Potency: inactive
[13]
  outcome: inactive
[14]; parasite line A
  activity, negative = inhibition: -0.563% (inactive)
[14]; parasite line B
  activity, negative = inhibition: 2.77% (inactive)
C2A
  Potency: inactive
CP191
  Potency: inactive
CP250
  Potency: inactive
FAB9
  Potency: inactive
JCK
  Potency: inactive
SC27B
  Potency: inactive
